Assay outcomes from PubChem.
HIV RNase H inh = blocks HIV-1 RNase H cleavage of RNA/DNA duplex | P04585 | RT-RNase H RNA/DNA duplex cleavage, fluorescence | inhibition, % at 10 µM | 1.9% of 65,000 active | AID 565; in the data active = inhibition above about 50%
Of the large screens only hits and unclear results are named; the others gave an inactive call. This excerpt belongs to a sample that is enriched for hits.

N#CC1=C(N)Oc2c(oc(CO)cc2=O)C1c1cccs1 (centres undefined)	none
Cc1n[nH]c(C)c1S(=O)(=O)N1CCN(C(=O)c2ccco2)CC1	none
COc1ccc(S(=O)(=O)N2CCN(Cc3ccccc3)CC2)cc1	none
c1coc(-c2nc3c4c5c(sc4ncn3n2)CCCC5)c1	none
FC(F)(F)c1cnc(Nc2ccc(N3CCOCC3)cc2)c(Cl)c1	none
CC(C)(C)c1ccc(C(=O)Nc2cnccn2)cc1	none
O=C1CC(N2CCOCC2)C(=O)N1c1cccc(Cl)c1 (centres undefined)	none
CCSc1nc(-c2cccs2)nc2c1c(=O)n(C)c(=O)n2C	none
Cc1sc2nc3c(C(=O)N4CCN(c5ncccn5)CC4)cccn3c(=O)c2c1C	none
O=C(COCc1nc2ccccc2c(=O)[nH]1)NC1CCCC1	none
CC1(C)C(=O)OC(c2cccs2)C(C)(C)C1=O (centres undefined)	none
CC(C)CN(CC(C)C)C(=O)C12CCC(C)(C(=O)C1)C2(C)C (centres undefined)	none
N#CC1=C2SCN(Cc3ccccc3)CN2C(=O)CC1c1ccc2c(c1)OCO2 (centres undefined)	none
CCSc1nnc(NC(=O)c2ccccc2)s1	none
CCOCCCn1c(=S)[nH]c2cc3c(cc2c1=O)OCO3	none
O=C1C(Cl)=C(N2CCOCC2)C(=O)N1c1cccc(Cl)c1	HIV RNase H inh 93.0
O=C1c2oc3ccccc3c(=O)c2C(c2ccc(Br)cc2)N1c1ncccn1 (centres undefined)	none
CCn1c(=O)c2cc(S(=O)(=O)NC3CCCCC3)ccc2n(CC)c1=O	none
COc1ccc(CNC(=O)c2c(O)c3cccc4c3n(c2=O)CCC4)cc1	none
COc1ccc(-c2nnc3ccc(SCC(=O)N4CCN(c5ccccc5)CC4)nn23)cc1OC	none
Cc1ccc(-c2nnn(CC(=O)NCCc3ccc4c(c3)OCO4)n2)o1	none
Cc1ccccc1OCc1nnc2c3cnn(C)c3ncn12	none
CCc1nnc(NCC(=O)N2CCc3ccccc32)s1	HIV RNase H inh 55
N#Cc1c(NC(=O)CSc2nnnn2C2CCCCC2)sc2c1CCCC2	none
CCOC(=O)c1c(C)[nH]c(C(=O)OCC(=O)N2c3ccccc3CC2C)c1C (centres undefined)	none
Cn1cccc1C1NC(=O)c2c(sc3c2CCC(C(C)(C)C)C3)N1 (centres undefined)	HIV RNase H inh 60
COc1ccc(C2CC(=O)N3CN(c4ccc(C)c(Cl)c4)CSC3=C2C#N)cc1 (centres undefined)	none
COc1ccccc1N1CCN(CCCNC(=O)Nc2ccccc2)CC1	none
COc1ccc(N2CCn3c2nc2c3c(=O)n(CCCc3ccccc3)c(=O)n2C)cc1	HIV RNase H inh 60
CC(=O)N1CCc2cc(S(=O)(=O)NC(CC(C)C)C(=O)Nc3ccc4c(c3)OCCO4)ccc21 (centres undefined)	none
N#CC1=C2SCN(Cc3ccccc3)CN2C(=O)CC1c1cccs1 (centres undefined)	HIV RNase H inh 65
COC(=O)Nc1sccc1C(=O)Nc1sccc1C(=O)OC	HIV RNase H inh 54
Cc1ccc2cc(C#N)c(NCCNC(=O)C3CC3)nc2c1C	none
Cc1cc(N2C(=O)C3C4C=CC(C4)C3C2=O)ccc1Br (centres undefined)	none
O=C1c2ccccc2C(=O)N1CSc1ncccn1	none
Cn1c(Cl)cnc1C1CC(=O)c2cc(Cl)ccc2O1 (centres undefined)	none
O=C(O)C1CC(=O)N(c2ccc(OCc3c(F)cccc3Cl)cc2)C1 (centres undefined)	none
CN(C(=O)c1cccnc1)c1nnc(-c2cccnc2)s1	HIV RNase H inh 66
CCSc1nnc(NC(=O)c2csc3c2CCC(C)C3)s1 (centres undefined)	HIV RNase H inh 58
COc1ccc2oc(=O)c(C(=O)N3CCN(C45CC6CC(CC(C6)C4)C5)CC3)cc2c1	none
C=CCNC(=O)c1sc(=S)n(-c2ccc(C(=O)OCC)cc2)c1N	HIV RNase H inh 76
Cc1ccc(C)c(OCC(=O)Nc2nonc2NC(=O)COc2cc(C)ccc2C)c1	HIV RNase H inh 73
CC(=O)C1=C(C)NC(SCC(=O)c2ccc(Cl)cc2)=C(C#N)C1c1ccco1 (centres undefined)	none
CCc1nnc(NC(=O)CSc2nnc(-c3ccc(O)cc3)n2-c2ccccc2)s1	none
OC(COc1ccc(C2C=CCC2)cc1)CN1CCCCC1 (centres undefined)	none
O=C1NC(c2ccco2)Nc2sc3c(c21)CCN(Cc1ccccc1)C3 (centres undefined)	none
O=C(Nc1ccccc1C(=O)N1CCCCC1)C1CCCCC1	none
COc1ccc(-c2nnc(NC(=O)c3ccc(S(=O)(=O)N4CCCc5ccccc54)cc3)o2)cc1	HIV RNase H inh 52.1
Cc1ccc(-n2c(N)c(C(N)=O)sc2=S)c(C)c1	HIV RNase H inh 65
CC1=C(C(=O)OC2CCCC2)C(c2ccc(C)o2)C2=C(CC(c3cccs3)CC2=O)N1 (centres undefined)	none
COc1cc(OC)c(C2C(C#N)=C(N)OC3=C2C(=O)CC(C)(C)C3)cc1OC (centres undefined)	none
COc1ccc(N2CCN(C(c3ccccc3OC)c3nnnn3Cc3ccco3)CC2)cc1 (centres undefined)	HIV RNase H inh 51
COc1ccc(NC(=O)CCN2C(=O)C3CC=C(Cl)CC3C2=O)cc1 (centres undefined)	none
O=C(NCc1ccccc1)c1ccc(COCC(F)(F)F)o1	none
OCCOCCn1c2ccccc2c2ccccc21	none
COC(=O)c1[nH]c2ccc(C)cc2c1NC(=O)CN1CCCCC1C (centres undefined)	none
CCN1C2=NCCCN2c2cc(C)c(C)cc21	none
CCc1nnc(NC(=O)c2c(O)c3cccc4c3n(c2=O)CC4)s1	none
O=C(O)C1C2C=CC(O2)C1C(=O)Nc1ccc2c(c1)OCCO2 (centres undefined)	none
O=C(Nc1nnc(C2CC2)o1)c1ccc(S(=O)(=O)N2CCCc3ccccc32)cc1	none
Cc1cccc(CSc2nnc(-c3ccccn3)n2N)c1	HIV RNase H inh 52
CCCC(=O)Nc1cccc(NC(=O)CN2CCN(c3ccccc3OC)CC2)c1	none
CCCc1nnc(NC(=O)c2c(O)c3cccc4c3n(c2=O)CC4)s1	none
CCCCOc1ccc(/C(N)=N/O)cc1	none
Cc1cc(-c2ccco2)c(C#N)c2nc3ccccc3n12	none
CCCCn1c(O)c(C=NC2CCCCC2N)c(=O)[nH]c1=O (centres undefined)	none
CCC(Sc1nc2cc3c(cc2c(=O)n1Cc1ccco1)OCO3)C(=O)Nc1cccc(OC)c1 (centres undefined)	HIV RNase H inh 60
Cc1cc(=O)[nH]c(N2CCN(Cc3ccccc3)CC2)n1	none
O=C(Cn1cnc2c(oc3ccccc32)c1=O)NCC1CCCO1 (centres undefined)	none
COc1ccc(CCN=CC2=C(O)CCCC2=O)cc1OC	none
O=C(Nc1ccccc1)N1CCC(c2nc(-c3ccc(S(=O)(=O)N4CCOCC4)cc3)no2)CC1	none
O=C(CCNS(=O)(=O)c1cccs1)N1CCc2ccccc2C1	none
O=C(Nc1ccc(N2C(=O)C3C4C=CC(C4)C3C2=O)cc1)Nc1cccnc1 (centres undefined)	none
CC(=O)Oc1ccc(NC(=O)CSc2ccccc2)cc1	none
COc1cccc(N2C(=O)CC(N3CCC(C(N)=O)(N4CCCCC4)CC3)C2=O)c1 (centres undefined)	none
COCC(=O)N(C)C1(c2nnnn2CCOC(=O)Nc2cccc3ccccc23)CCCC1	none
CC(=O)Nc1c(C(=O)O)oc2ccc(Cl)cc12	none
COc1ccc(-n2nnnc2S(=O)(=O)Cc2ccc(C(=O)O)cc2)cc1	HIV RNase H inh 63
Cn1c(N)c(C(=O)NCc2ccccc2)sc1=S	none
CN1C(=O)c2oc3ccccc3c(=O)c2C1c1ccccn1 (centres undefined)	none
CC1=NC(C)Cc2ccccc21 (centres undefined)	none
O=C(NCCNCCO)c1c(O)c2cccc3c2n(c1=O)CCC3	none
CCOC(=O)CC(=O)CSc1nnc2c(n1)[nH]c1ccccc12	none
